Compound activity: PubChem, National Center for Advancing Translational Sciences (NCATS)
DT40 TDP1 CPT: DT40-hTDP1 cell growth loss with CPT; chicken DT40 Tdp1-/-;hTDP1 cells + 20 nM CPT, ATP luminescence, 48 h; Potency, µM (highest dose often 46.2 µM), inactives show top-dose activity change, negative = growth inhibition, hits mostly inhibitors; 420,000 tested, 12% active; AID 686979; further: potency means the concentration at half of the fitted maximal effect; on the % scale 0 is the no-effect control and ±100 the full control effect; nearly all actives have a fitted effect of over 55% in size
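Chicken DT40 Tdp1-/- cells complemented with human TDP1, 400 cells/well, exposed to compounds plus 20 nM camptothecin for at least 48 h at 37 C; viability read as ATP content by CellTiter-Glo luminescence.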
TDP1 inh: blocks human tyrosyl-DNA phosphodiesterase 1 | recombinant TDP1, AlphaScreen DNA substrate cleavage | Q9NUW8 | AID 485290 | Potency, µM (top dose mostly 130 µM), for inactives: at the highest dose activity change, negative = inhibition, usual class: inhibitors | 350,000 tested, 0.28% active; further: potency means the concentration at half of the fitted maximal effect; on the % scale 0 is the no-effect control and ±100 the full control effect; nearly all actives have a fitted effect of over 40% in size
Target sequence (Q9NUW8 whole entry, looked up): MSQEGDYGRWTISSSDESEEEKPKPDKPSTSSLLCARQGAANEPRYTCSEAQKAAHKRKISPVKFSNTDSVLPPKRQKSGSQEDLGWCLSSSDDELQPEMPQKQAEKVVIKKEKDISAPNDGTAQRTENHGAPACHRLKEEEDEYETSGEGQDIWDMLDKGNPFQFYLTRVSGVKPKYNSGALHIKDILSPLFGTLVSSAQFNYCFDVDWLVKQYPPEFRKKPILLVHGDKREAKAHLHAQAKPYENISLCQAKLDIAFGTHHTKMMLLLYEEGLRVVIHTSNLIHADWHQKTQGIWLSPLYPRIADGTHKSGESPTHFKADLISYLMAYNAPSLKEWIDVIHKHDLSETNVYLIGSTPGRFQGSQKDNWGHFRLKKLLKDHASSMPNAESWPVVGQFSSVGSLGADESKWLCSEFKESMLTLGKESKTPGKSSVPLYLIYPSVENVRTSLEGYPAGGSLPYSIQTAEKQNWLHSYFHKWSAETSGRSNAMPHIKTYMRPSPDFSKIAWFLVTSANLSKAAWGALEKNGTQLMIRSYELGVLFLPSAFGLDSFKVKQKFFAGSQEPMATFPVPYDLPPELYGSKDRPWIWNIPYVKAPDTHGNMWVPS
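Compounds were preincubated with Tdp1 (1 nM final) for 15 min at room temperature before substrate (15 nM final) started a 5 min reaction; beads (10 ug/ml final) were then added for 10 min before AlphaScreen detection.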
HepG2 viability: kills HepG2 cells in TGF-b inhibitor counter-screen; Potency, µM (top dose mostly 46.1 µM), for the others: at the top dose activity change, negative = cytotoxicity, actives largely listed as cytotoxic; 410,000 tested, 0.76% active; AID 588856; HepG2 CAGA-GFP viability, ATP luminescence, 18 h; further: potency means the concentration at half of the fitted maximal effect
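HepG2 CAGA-GFP cells (1000/well, DMEM with 1% FBS) received compound, then TGF-beta at 500 pg/mL final, and were incubated 18 hours at 37 degrees C. Viability was read by CellTiter-Glo luminescence. Media-only wells were set as complete cell-killing and DMSO as no toxicity.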
TDP1 cell noCPT: qHTS for Inhibitors of human tyrosyl-DNA phosphodiesterase 1 (TDP1): qHTS in cells in absence of CPT | Potency, µM (titrated, usually from 46.2 µM), for inactives: at the top dose activity change, negative = growth inhibition, most hits filed as inhibitors | DT40 Tdp1-/- hTDP1 cells, no CPT, ATP luminescence, 48 h | 420,000 tested, 15% active | AID 686978, 2013; further: potency means the concentration at half of the fitted maximal effect; on the % scale 0 is the no-effect control and ±100 the full control effect; nearly all actives have a fitted effect of over 55% in size
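Luminescent ATP content (CellTiter-Glo) served as the growth readout. Knockout chicken DT40 cells expressing human TDP1 were exposed to compounds without camptothecin for a minimum 48 hr at 37 °C.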
IL1B secr inh: inhibitors of inflammasome signaling (IL-1 beta secretion) | 360,000 tested, 4.7% active | THP-1 LPS/ATP IL-1B secretion, AlphaLISA, 16 h; active compounds read low | activity change, % at 57.5 µM; in the data active means activity change below about -50%; inconclusive means mostly about -30% to -49%; further: on the % scale 0 is the no-effect control and ±100 the full control effect
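THP-1 cells pretreated 1 hr with compounds (up to 57.5 uM final), then stimulated with LPS (250 ng/mL final) plus ATP (1.25 mM final); secreted IL-1B measured by AlphaLISA after 16 hr, decreased signal indicating inhibition.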
TGFb SMAD3 inh: blocks TGF-b signaling | HepG2 CAGA-GFP TGF-b/SMAD3 reporter, GFP fluorescence, 18 h; TGF-beta stimulated, 500 pg/mL final | 410,000 tested, 1.2% active | AID 588855 | Potency, µM (highest dose often 46.1 µM), for inactives: at the highest dose activity, negative = inhibition, actives largely listed as inhibitors; further: potency means the concentration at half of the fitted maximal effect; on the % scale 0 is the no-effect control and ±100 the full control effect; nearly all actives have a fitted effect of over 65% in size
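GFP signal (ex488/em500-530) from TGF-beta-stimulated HEPG2 CAGA-GFP cells, 500 pg/mL final, 18 h at 37 degrees C in DMEM plus 1% FBS, normalized to unstimulated and DMSO-stimulated controls.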
The depositor's hits bear a star; i = inactive; ? = inconclusive; . = no result shown; [ ] = dose if it differs, or a comment. An excerpt weighted towards active compounds, which were near 18% of everything screened. Unless noted, the call rests on the fitted dose curve; in most records, active means well fitted curve in the direction sought with a large enough effect; inconclusive means small, poorly fitted or top-dose-only effect, or another doubt; inactive means no such curve, though single readings can be large; an effect the other way counts as inactive or inconclusive.

SMILES	DT40 TDP1 CPT	TDP1 inh	HepG2 viability	TDP1 cell noCPT	IL1B secr inh	TGFb SMAD3 inh
CC(C)c1ccc(CC(=O)N2CCC2(C)C(=O)Nc2ccccc2)cc1 (configuration not stated)	?	.	-10%	?	2	2%
COc1ccc(OC)c(NC(=O)CSc2c3c(nc4cc(Cl)ccc24)CCCC3)c1	?	4%	-46%	23µM*	.	10µM*
O=C(O)Cn1cnc2scc(-c3ccccc3)c2c1=O	-19%	5%	-10%	-14%	23	-2%
COc1cc(/C=N/NC(N)=S)ccc1OCc1ccc(C)cc1	5.2µM*	7%	-7%	10µM*	-19	18µM*
Cc1ccccc1CN(C)C(C)C(=O)Nc1ccccc1F (configuration not stated)	?	-6%	-41%	26µM*	0	?
O=C(NCc1ccc(/C=N\NC(=O)C(=O)Nc2ccccc2Br)o1)C(=O)Nc1ccccc1	-5%	-10%	-21%	?	32	-19%
Cc1c(Cc2ccc3c(c2)OCO3)sc(NC(=O)C(C)(C)C)c1C#N	18µM*	-3%	-18%	8.2µM*	14	-8%
Cc1ccccc1NC(=O)c1ccccc1NC(=O)c1ccccc1Cl	?	2%[12.3 µM]	-7%	?	.	-5%
C[C@@H]1CN([C@@H](C)CO)C(=O)c2cc(NC(=O)Nc3cccc4ccccc34)ccc2O[C@@H](C)CCCCO[C@H]1CN(C)C(=O)c1ccccc1	?	.	5%	21µM*	37	-1%
CCCn1c(C)cc(C(=O)COc2ccc(S(=O)(=O)N(CC)CC)cc2[N+](=O)[O-])c1C	21µM*	6%	-13%	23µM*	-28	-13%
CC1Cc2ccccc2N1CC(=O)NC(=O)NC1CCCCC1 (configuration not stated)	18µM*	3%	-4%	-17%	35	-3%
COc1ccccc1CNC(=O)CCCCn1c(=O)c2ccccc2n(Cc2ccccc2F)c1=O	3.7µM*	4%	-15%	2.3µM*	.	2%
COc1ccc(NC(=O)Cc2c(C)n(C(=O)c3ccc(Cl)cc3)c3ccc(OC)cc23)cc1	-10%	5%	0%	-29%	27	-8%
Cc1cccc(NC(=O)CCNS(=O)(=O)c2cccc3nonc23)c1C	5%	2%	1%	1%	-10	-2%
Cc1ccc(NC(=O)CN(C)Cc2nc3ccccc3c(=O)[nH]2)c(Br)c1	-46%	9%	-2%	21µM*	?	-47%
COc1cc2c(cc1OC)CN(c1ccc([N+](=O)[O-])cc1C#N)CC2	21µM*	7%	5%	13µM*	?	-11%
O=C(CCCn1c(=O)c2sccc2n(Cc2c(F)cccc2Cl)c1=O)NCc1ccccc1	?	-3%	9%	16µM*	.	8%
COc1cccc(-c2nc(CN3CCN(C(=O)c4ccco4)CC3)c(C)o2)c1OC	?	.	0%	?	19	-15%
O=C(CCS(=O)(=O)c1cccs1)Nc1ccc(C(=O)Nc2cccc(Cl)c2)cc1	8%	2%	-7%	?	.	-12%
C[C@@]1(C(NC(=O)c2cccs2)c2ccc(-c3ccccc3)cc2)C[C@H]1C1CCCCC1 (some centres not stated)	.	3%	.	.	.	.
CCOc1ccc(CCNc2nc3ccc(C)cc3n3cnnc23)cc1OCC	?	.	-1%	16µM*	52	2%
CCOc1ccccc1N1CCN(C(=O)c2csc(C)c2CC)CC1	?	0%	-18%	21µM*	?	-2%
CCOC(=O)CCc1cc(F)c(S(=O)(=O)N2CCN(S(=O)(=O)c3ccc4c(c3)OCCO4)CC2)cc1F	.	0%	.	.	.	.
O=C(CSc1nccn1-c1cccc(Cl)c1)NC1CCCC1	-23%	4%	-25%	21µM*	-1	-2%
CC1=CC(=C2C=CC(=O)C=C2)C=C(C)N1C	.	8%	.	.	.	.
SMILES	DT40 TDP1 CPT	TDP1 inh	HepG2 viability	TDP1 cell noCPT	IL1B secr inh	TGFb SMAD3 inh
CCC(C(=O)N(C)Cc1ccccc1)n1nc(C)c2sc3ccccc3c2c1=O (configuration not stated)	?	6%	1%	16µM*	.	?
Cc1[nH]c2ccccc2c1C(c1ccncc1)N1CCC(C)CC1 (configuration not stated)	?	8%	-20%	18µM*	-1	-26%
CCCn1c(NCc2ccc3c(c2)OCO3)nc2ccccc21	?	1%	-33%	?	?	-6%
CC(C)c1ccc(NC(=O)CSc2nc(=O)[nH]c3c2CCCC3)cc1	?	.	-16%	21µM*	12	12%
COc1cc2nc(N3CCCCC3)nc(NC(C)C)c2cc1OC	5µM*	.	.	?	.	.
CCOC(=O)N1CCN(C(=O)CNC(=O)c2ccc(Cl)cc2)CC1	6%	1%	27%	15%	i	-17%
COc1ccc(/C=C/C(=O)CC(O)(c2ccccc2)C(F)(F)F)cc1 (configuration not stated)	?	5%	10µM*	?	?	?
COc1ccc(-n2c(=O)c3c4c(sc3n(Cc3ccc(C(C)(C)C)cc3)c2=O)CCC4)c(OC)c1	?	3%	-7%	?	.	-3%
O=C(CCS(=O)(=O)c1ccc(Cl)cc1)NC1CCCC1	-7%	0%	-10%	10%	-5	2%
O=C(N/N=C\c1ccc(CN(Cc2ccc(Cl)cc2)S(=O)(=O)c2ccccc2)o1)C(=O)Nc1ccc(F)cc1	?	6%	-10%	15µM*	?	-2%
CCOC(=O)c1c(NC(=O)C(Sc2ccccc2)c2ccccc2)sc(C(=O)N(C)C)c1C (configuration not stated)	?	5%	3%	16µM*	-25	?
CCOC(=O)N1CCN(C(=O)c2ccc(Cn3c(=S)[nH]c4ccc(Br)cc4c3=O)cc2)CC1	5.2µM*	3%	-5%	1µM*	-63*	-1%
